Measurements reported in PubChem BioAssay.
Calls of active or inactive are those of the source.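 Rule for the calls, unless noted: active = NADPH fluorescence slope more negative than the mean of all samples by about 3 SD, 99.7% confidence; inactive = the rest.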

How the values were obtained:
[1] = inhibitors of TNFa-induced NFkB p65 translocation, primary screen, imaging, HUVEC, MLSMR starter and 10KST1 sets (AID 438;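 active = inhibition above 20% together with a positive visual image hit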;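 note: compound added about 3h40 before a 20 min TNFalpha stimulation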;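 for inhibition: signal is the nuclear over cytoplasmic p65 intensity ratio per well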); settings: HUVEC TNFa-induced p65 nuclear translocation; cell count: measured here: nuclei count (cytotoxicity indicator), at 2.08 µM; inhibition: at 2 µM, stronger effect = higher value, 0% TNFa-plus-vehicle, 100% no-TNFa wells
[2] = reduction of polyQ htt aggregates in cells – imaging, exon1htt(103Q)mCFP cells, high-content imaging, primary screen (AID 483;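 active = visual image review flags a hit and inhibition of aggregation exceeds 20%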;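 note: compound exposure lasted 3 days before fixation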;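 for nuclei count: percent of the per-plate median nuclei count of sample wells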); settings: exon1htt(103Q)mCFP cell line, aggregate imaging, at 2 µM; inhibition of aggregation: stronger effect = higher value; nuclei count: measured here: cell count, toxicity
[3] = endothelial E-selectin expression blockers – imaging, HUVEC, immunofluorescence, MLSMR starter and 10KST1 sets, primary screen (AID 487;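 active = visually confirmed hit in the image check and inhibition above 20%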;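 for inhibition: signal is fraction of cell area covered by stained E-selectin grains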;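 for nuclei count: 100% = median nuclei count of all wells on the same plate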); settings: HUVEC TNFalpha-induced E-selectin immunofluorescence imaging, at 2 µM; inhibition: stronger effect = higher value; nuclei count: measured here: cell number, toxicity
[4] = molecular target: Voltage-gated potassium channel subunit beta-2 (Rattus norvegicus) (UniProt P62483); assay: inhibitors of rat Kvbeta2 reductase activity – biochemical, NADPH fluorescence, primary screen (AID 622;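 active = fluorescence slope higher than the sample average by over 3 SD, cut at about -0.22 in these data, passing the limit was not always enough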;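 note: slope of raw intensity against log time taken from 70 to 1610 s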); settings: recombinant KvBeta, 4-cyanobenzaldehyde reduction, at 10 µM, stronger effect = higher value
Sequence of Voltage-gated potassium channel subunit beta-2 (Rattus norvegicus) (P62483 whole entry, looked up): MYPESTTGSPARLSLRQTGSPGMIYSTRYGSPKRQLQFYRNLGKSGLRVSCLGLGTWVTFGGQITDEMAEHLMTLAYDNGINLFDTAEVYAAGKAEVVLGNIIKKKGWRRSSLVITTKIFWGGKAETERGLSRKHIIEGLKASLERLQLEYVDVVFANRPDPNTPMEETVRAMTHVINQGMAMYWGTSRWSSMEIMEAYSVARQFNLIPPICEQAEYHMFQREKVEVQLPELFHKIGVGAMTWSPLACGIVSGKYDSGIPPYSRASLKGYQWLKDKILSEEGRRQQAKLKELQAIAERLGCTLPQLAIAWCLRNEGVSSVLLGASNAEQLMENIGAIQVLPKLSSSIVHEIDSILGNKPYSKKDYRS

[5] = molecular target: Voltage-gated potassium channel subunit beta-2 (Rattus norvegicus) (UniProt P62483); assay: enhancers of rat Kvbeta2 NADPH turnover – biochemical, NADPH fluorescence, primary screen (AID 623); settings: Recombinant KvBeta, NADPH fluorescence decrease slope, 10 min; at 10 µM; stronger effect = lower value;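 note: fluorescence intensity change per second fitted from 20 to 320 s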
[6] = molecular target: Alpha-2C adrenergic receptor (Homo sapiens) (UniProt P18825); assay: compounds altering alpha2C-coupled GIRK flux – cell-based, HEK293 alpha2C/GIRK1/2, thallium flux, primary screen (AID 624;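 active = fluorescence slope after compound addition differing from the mean of all screened samples at 99.7% confidence, in either direction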;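 note: slope of fluorescence ratio to pre-addition baseline per second over 15 to 24 s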); settings: thallium flux BTC fluorescence, at 10 µM, actives lie on both sides
Sequence of Alpha-2C adrenergic receptor (Homo sapiens) (P18825 whole entry, looked up): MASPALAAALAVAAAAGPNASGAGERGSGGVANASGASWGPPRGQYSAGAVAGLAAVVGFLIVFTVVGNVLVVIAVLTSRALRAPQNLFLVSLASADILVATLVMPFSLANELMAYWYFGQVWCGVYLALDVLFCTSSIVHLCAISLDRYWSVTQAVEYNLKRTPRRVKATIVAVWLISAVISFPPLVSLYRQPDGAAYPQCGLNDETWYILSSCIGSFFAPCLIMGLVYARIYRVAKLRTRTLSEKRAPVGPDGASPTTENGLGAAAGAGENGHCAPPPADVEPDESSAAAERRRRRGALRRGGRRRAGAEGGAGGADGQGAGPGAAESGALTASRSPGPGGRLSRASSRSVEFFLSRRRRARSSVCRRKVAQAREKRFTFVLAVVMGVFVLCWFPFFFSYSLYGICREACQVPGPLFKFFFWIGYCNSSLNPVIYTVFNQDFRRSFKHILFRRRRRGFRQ

[7] = blockers of RIG-like receptor reporter activation – cell-based, Sendai virus stimulus, luciferase, 10K MLSCN set, TLR/RLR signaling modifier project, primary screen (AID 602276;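 active = inhibition at or above 50% at 10 µM; inactive = inhibition below 50%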;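 note: firefly luciferase from ISG56 promoter only with Renilla not read in this screen; 0% = Sendai virus plus DMSO and 100% = medium plus DMSO without virus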); settings: HEK293 RL24 IRF3 luciferase reporter, at 10 µM, stronger effect = higher value
[8] = TLR3 IRF3 reporter activation blockers – cell-based, poly I:C stimulus, luciferase, 10K MLSCN set, primary screen (AID 602277;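 active = inhibition of the reporter signal at or above 50%; inactive = inhibition below 50%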); settings: HEK293-TLR3 RL24 IRF3 luciferase reporter, at 10 µM, stronger effect = higher value

Row | SMILES | cell count [1] | inhibition [1] | inhibition of aggregation [2] | nuclei count [2] [%] | inhibition [3] | nuclei count [3] [%] | fluorescence slope [4] | NADPH fluorescence slope [5] | slope [6] | inhibition [7] | inhibition [8]
1 | CC(O)c1cc2c(cc1NC(=O)c1cnn3c1NC(c1ccco1)CC3C(F)(F)F)OCO2 (stereo not drawn) | 656 | 8.7% (inactive) | -12% (inactive) | 109 | -56.3% (inactive) | 98.9 | -0.583 (inactive) | 3.4e-05 (inactive) | 0.00628 (inactive) | 9.47% (inactive) | 20.2% (inactive)
2 | COc1ccc(-n2c(=O)[nH]cc(C(=O)Nc3ccc(NC(C)=O)cc3)c2=O)cc1 | 233 | 7% (inactive) | 22.1% (inactive) | 49.8 | 30.3% (inactive) | 85.4 | -0.629 (inactive) | 9.9e-06 (inactive) | 0.0073 (inactive) | 9.68% (inactive) | 24.1% (inactive)
3 | CCS(=O)(=O)N1CCC(C(=O)NCCc2ccc(C)cc2)CC1 | 646 | -10.6% (inactive) | 2.7% (inactive) | 81.2 | -178% (inactive) | 136 | -0.596 (inactive) | 1.4e-05 (inactive) | 0.00666 (inactive) | -2.06% (inactive) | 10.2% (inactive)
4 | CCn1cc(C(C)NC(=O)COc2ccc(Cl)cc2C)c(C)n1 (stereo not drawn) | 713 | -14.6% (inactive) | 0.6% (inactive) | 130 | -64.7% (inactive) | 105 | -0.404 (inactive) | -2.9e-05 (inactive) | 0.00313 (inactive) | 1.5% (inactive) | 14.6% (inactive)
5 | O=C(CSc1ncnc2ccccc12)NCCCO | 458 | -11% (inactive) | -1.4% (inactive) | 104 | 7.4% (inactive) | 101 | -0.628 (inactive) | 8.9e-06 (inactive) | 0.00699 (inactive) | 15.3% (inactive) | 26.4% (inactive)
6 | CS(=O)(=O)N(CC(=O)NCCSCc1cccc(Cl)c1)c1ccc2c(c1)OCO2 | 233 | -4.5% (inactive) | 35.8% (active) | 96.5 | 32.5% (inactive) | 71.4 | -0.528 (inactive) | -5.8e-05 (inactive) | 0.00685 (inactive) | -12% (inactive) | 1.85% (inactive)
7 | CCCn1nc(CC(=O)O)c2ccccc2c1=O | 468 | -12.3% (inactive) | 18.8% (inactive) | 123 | -10.6% (inactive) | 119 | -0.426 (inactive) | -3.1e-05 (inactive) | 0.00533 (inactive) | 16.7% (inactive) | 16.8% (inactive)
8 | CC1=C(C(=O)Nc2ccccc2)C(c2ccccn2)n2nc(CCCO)nc2N1 (stereo not drawn) | 662 | 6.2% (inactive) | 13.8% (inactive) | 93.5 | -8.5% (inactive) | 116 | -0.532 (inactive) | -2.2e-05 (inactive) | 0.00679 (inactive) | 9.62% (inactive) | 29.7% (inactive)
